From PubChem BioAssay AID602340 (Broad Institute, 2012)
Among all 330,000 compounds or so, about 2,600 (0.79%) were called active.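 Rule for the calls: active = mean ATP rescue above about 67%, or every replicate alone reaching that limit (limit read from the data, passing the limit was not always enough); inconclusive = no clear call, values can overlap the other calls; inactive = mean under the limit and some replicate under it.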 The list comes from a sample in which actives are over-represented; it also holds similar structures and randomly drawn compounds.

Experiment: suppressors of statin myotoxicity in C2C12 myotubes, primary screen, cell-based, single point, plate reader (AID 602340);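 note: myotubes were challenged with 10 µM simvastatin during compound exposure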
Details: C2C12 myotubes + simvastatin, ATP luminescence, 48 h; at 7.49 µM; stronger effect = higher value; scaled: DMSO 0, geranylgeraniol control 100

Compound	rescue of ATP level
O=C(NCc1ccc(Cl)c(Cl)c1)c1cccnc1	106% (active)
Cc1ccc(S(=O)(=O)N(C)CC(=O)NC2CCCC2)cc1	96.1% (active)
CO[C@H]1CN(C)C(=O)c2ccc(NC(=O)C3CC3)cc2OC[C@@H](C)N(C)C[C@H]1C	2.87% (inactive)
C[C@H]1CN([C@@H](C)CO)C(=O)c2cc(C#CC3CCCC3)cnc2O[C@H]1CN(C)C(=O)c1ccncc1	-53.3% (inactive)
CCCNC(=O)N(C)C[C@@H]1Oc2ncc(-c3ccccc3F)cc2C(=O)N([C@@H](C)CO)C[C@H]1C	15.3% (inactive)
CC(C)NC(=O)Nc1ccc2c(c1)C(=O)N([C@@H](C)CO)C[C@@H](C)[C@H](CN(C)Cc1ccc(C(=O)O)cc1)O2	6.31% (inactive)
CCOc1ccc(-c2nc(C)sc2CC(=O)O)cc1	87.4% (active)
COc1ccc(NC(=O)N(C)C[C@H]2Oc3c(NC(=O)Nc4cccc5ccccc45)cccc3C(=O)N([C@H](C)CO)C[C@@H]2C)cc1	75.6% (active)
CO[C@H]1CN(C)C(=O)c2ccc(NC(=O)C3CCC3)cc2OC[C@@H](C)N(Cc2ccccn2)C[C@H]1C	9.17% (inactive)
CC(C)CC#Cc1cnc2c(c1)C(=O)N([C@@H](C)CO)C[C@H](C)[C@@H](CN(C)S(=O)(=O)c1cn(C)cn1)O2	-12.3% (inactive)
Cc1cc(C(=O)OCC(=O)c2c(N)n(C)c(=O)n(C)c2=O)c(C)o1	148% (active)
CS(=O)(=O)N1CCN(c2cccc(Cl)n2)CC1	109% (active)
C[C@@H]1CN([C@H](C)CO)C(=O)Cc2cc(NC(=O)CCC(F)(F)F)ccc2O[C@@H]1CN(C)Cc1ccncc1	-15.3% (inactive)
CC=Cc1ccc2n(c1=O)C[C@@H]1[C@@H](CO)[C@H](C(=O)N3CCc4ccccc4C3)N(C(=O)C3CCC3)[C@H]21 (mixture of isomers)	17.5% (inactive)
O=C(C[C@H]1CC[C@@H](NC(=O)Nc2cc(F)ccc2F)[C@@H](CO)O1)NCc1ccncn1	-2.36% (inactive)
CCOc1ccccc1C(=O)NC1CC2CCCC(C1)N2Cc1ccccc1 (stereo not drawn)	97.4% (active)
COc1ccc(NC(=O)Nc2cccc3c2O[C@H](CN(C)C(=O)Nc2cccc4ccccc24)[C@H](C)CN([C@H](C)CO)C3=O)cc1	60% (inactive)
CNC(=O)C[C@@H]1CC[C@@H]2[C@@H](COc3ccc(NC(=O)Nc4ccccc4OC)cc3C(=O)N2C)O1	10.7% (inactive)
Cc1noc(C)c1NC(=O)Nc1ccc2c(c1)CC(=O)N([C@@H](C)CO)C[C@H](C)[C@@H](CN(C)C(=O)Nc1ccc3c(c1)OCO3)O2	-8.55% (inactive)
CCCNC(=O)N1C[C@H](C)[C@@H](OC)CN(C)C(=O)c2ccc(NS(C)(=O)=O)cc2OC[C@@H]1C	-0.593% (inactive)
C[C@H](NC(=O)C[C@@H]1CC[C@@H]2[C@H](COC[C@@H](O)CN2Cc2cc(F)ccc2F)O1)c1ccccc1	6.87% (inactive)
CC(C)NC(=O)Nc1ccc2c(c1)CC(=O)N([C@@H](C)CO)C[C@@H](C)[C@@H](CN(C)S(=O)(=O)c1ccccc1)O2	-17% (inactive)
COc1ccc(NC(=O)Nc2ccc3c(c2)C(=O)N([C@@H](C)CO)C[C@H](C)[C@H](CN(C)C(=O)Nc2ccccc2)OCCCC[C@@H](C)O3)cc1	0.523% (inactive)
CN1C(C(=O)NCc2ccco2)CC2Cn3c(nc4ccccc43)C21 (stereo not drawn)	2.87% (inactive)
CO[C@H]1CN(C)C(=O)c2ccc(NS(C)(=O)=O)cc2OC[C@@H](C)N(Cc2ccccc2)C[C@@H]1C	7.75% (inactive)
CCC(=O)Nc1ccc2c(c1)OC[C@H](C)N(CC1CCCCC1)C[C@@H](C)[C@H](OC)CN(C)C2=O	13.2% (inactive)
O=C(C[C@H]1C=C[C@H](NC(=O)CN2CCOCC2)[C@@H](CO)O1)NCc1cccc(F)c1	-2.71% (inactive)

Compound	rescue of ATP level
O=C(c1ccco1)N(Cc1nc2ccccc2c(=O)[nH]1)C1CCCC1	69.1% (active)
CCN1C(=O)N[C@@H](c2ccccc2)C(C(=O)OC)=C1C	-1.21% (inactive)
O=C(Nc1ccccc1-c1ccccc1)c1ccccc1[N+](=O)[O-]	9.09% (inactive)
CCOC(=O)Nc1ccc(NC(=O)OCC)cc1	-0.0995% (inactive)
CCCC(=O)N(CCc1ccccc1)Cc1nc2ccccc2c(=O)[nH]1	4.48% (inactive)
COC(=O)Nc1sc2nc(C)cc(C)c2c1-n1cccc1	-7.59% (inactive)
CN(CCO)Cc1csc2ccc(Br)cc12	14.5% (inactive)
COc1ccc(-c2cc(C(=O)Nc3ccccc3O)c3ccccc3n2)cc1	14.3% (inactive)
N#CCC(=O)Nc1ccc(C(=O)OCC(=O)Nc2sc3c(c2C#N)CCCC3)cc1	4.12% (inactive)
CO[C@H]1CN(C)C(=O)c2ccc(NS(C)(=O)=O)cc2OC[C@@H](C)N(C(=O)c2ccc3c(c2)OCO3)C[C@@H]1C	-7.88% (inactive)
C/C=C/c1ccc2c(c1)O[C@@H](CN(C)CC1CCOCC1)[C@@H](C)CN([C@H](C)CO)S2(=O)=O	1.59% (inactive)
O=C(C[C@@H]1C=C[C@H](NC(=O)c2ccc3c(c2)OCO3)[C@H](CO)O1)NCc1ccc(Oc2ccccc2)cc1	8.65% (inactive)
O=C(c1c(F)cccc1Cl)N1CCN(c2ccccn2)CC1	-10.5% (inactive)
Cc1cc(NC(=O)c2cc(-c3cccs3)on2)nn1Cc1ccc(Cl)cc1	143% (active)
C[C@H](O)C#Cc1cnc2c(c1)C(=O)N([C@@H](C)CO)C[C@H](C)[C@@H](CN(C)C(=O)c1ccncc1)O2	8.21% (inactive)
CC(C)NC(=O)N(C)C[C@@H]1Oc2ncc(-c3ccc(C(=O)N(C)C)cc3)cc2C(=O)N([C@H](C)CO)C[C@H]1C	-0.478% (inactive)
CC(=O)c1c(C)n(-c2ccc(N(C)C)cc2)c2ccc(OCC(N)=O)cc12	83.1% (active)
C[C@H]1CN([C@@H](C)CO)C(=O)c2cccc(NC(=O)Nc3ccc(C(F)(F)F)cc3)c2O[C@H]1CN(C)CC1CCCCC1	88.7% (active)
CS(=O)(=O)Nc1ccc2c(c1)[C@H]1C[C@@H](CC(=O)NCCc3ccccc3)O[C@@H](CO)[C@H]1O2	3.14% (inactive)
COCCn1c(CN(Cc2ccccc2)Cc2ccccc2)nc2c1c(=O)n(C)c(=O)n2C	30.5% (inactive)
COc1ccc(NC(=O)CCCC(=O)c2ccccc2)cc1	4.33% (inactive)
Cn1c(N)c(C(=O)COC(=O)COc2ccc(Cl)cc2)c(=O)n(C)c1=O	9.73% (inactive)
C[C@@H]1CN([C@@H](C)CO)C(=O)c2cccc(NC(=O)Nc3ccc(F)cc3)c2O[C@@H]1CN(C)C(=O)Nc1ccccc1	7.96% (inactive)
C[C@H]1CN([C@@H](C)CO)C(=O)c2cc(C#CC3CCCCC3)cnc2O[C@@H]1CN(C)C(=O)Cc1ccccn1	16.9% (inactive)
CCCN1[C@@H]2c3ccc(-c4ccccc4OC)c(=O)n3C[C@H]1[C@H](CO)[C@H]2C(=O)NCc1ccccn1	-9.62% (inactive)
CCOc1ccc(NC(=O)c2ccc(NC(=O)COC(=O)c3ccc(NC(=O)CC#N)cc3)cc2)cc1	-8.99% (inactive)
